The results in this text go back to ChEMBL document CHEMBL2218924, “A broad activity screen in support of a chemogenomic map for kinase signalling research and drug discovery” (Biochem J, 2013).

In test [1] the target is Death-associated protein kinase 1 (Homo sapiens) (UniProt P53355). The following applies: at 1 µM.
For test [2] the target is unchanged. As to conditions: at 10 µM.
Test [3] addresses Death-associated protein kinase 2 (Homo sapiens) (UniProt Q9UIK4). The following applies: at 1 µM.
Test [4] shares this target. As to conditions: at 10 µM.
Test [5] concerns the target T1, Serine/threonine-protein kinase DCLK2 (Homo sapiens) (UniProt Q8N568).
T1 sequence (whole entry): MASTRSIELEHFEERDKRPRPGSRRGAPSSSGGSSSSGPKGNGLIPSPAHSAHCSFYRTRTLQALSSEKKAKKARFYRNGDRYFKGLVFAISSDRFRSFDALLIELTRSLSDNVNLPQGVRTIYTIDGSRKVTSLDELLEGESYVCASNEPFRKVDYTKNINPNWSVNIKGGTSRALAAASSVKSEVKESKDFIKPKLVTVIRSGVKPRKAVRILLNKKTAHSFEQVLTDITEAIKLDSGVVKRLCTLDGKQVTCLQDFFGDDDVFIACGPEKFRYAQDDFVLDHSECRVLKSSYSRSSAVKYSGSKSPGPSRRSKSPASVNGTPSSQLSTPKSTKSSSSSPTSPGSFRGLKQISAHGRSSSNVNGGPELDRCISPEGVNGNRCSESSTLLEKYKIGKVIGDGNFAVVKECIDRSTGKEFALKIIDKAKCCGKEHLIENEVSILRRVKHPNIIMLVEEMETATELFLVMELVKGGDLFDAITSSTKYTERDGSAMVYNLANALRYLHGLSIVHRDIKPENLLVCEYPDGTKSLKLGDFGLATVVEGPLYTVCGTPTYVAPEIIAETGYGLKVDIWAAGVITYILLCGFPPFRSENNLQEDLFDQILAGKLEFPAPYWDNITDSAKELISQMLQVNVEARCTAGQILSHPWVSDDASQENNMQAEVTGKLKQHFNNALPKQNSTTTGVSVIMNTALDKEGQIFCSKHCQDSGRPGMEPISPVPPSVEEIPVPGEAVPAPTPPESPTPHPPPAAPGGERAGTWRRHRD
As to conditions: at 1 µM.

Test [6] has as its target T1, Serine/threonine-protein kinase DCLK2 (Homo sapiens). As to conditions: at 10 µM.
Test [7] addresses T2, Discoidin domain-containing receptor 2 (Homo sapiens) (UniProt Q16832).
T2 sequence (whole entry): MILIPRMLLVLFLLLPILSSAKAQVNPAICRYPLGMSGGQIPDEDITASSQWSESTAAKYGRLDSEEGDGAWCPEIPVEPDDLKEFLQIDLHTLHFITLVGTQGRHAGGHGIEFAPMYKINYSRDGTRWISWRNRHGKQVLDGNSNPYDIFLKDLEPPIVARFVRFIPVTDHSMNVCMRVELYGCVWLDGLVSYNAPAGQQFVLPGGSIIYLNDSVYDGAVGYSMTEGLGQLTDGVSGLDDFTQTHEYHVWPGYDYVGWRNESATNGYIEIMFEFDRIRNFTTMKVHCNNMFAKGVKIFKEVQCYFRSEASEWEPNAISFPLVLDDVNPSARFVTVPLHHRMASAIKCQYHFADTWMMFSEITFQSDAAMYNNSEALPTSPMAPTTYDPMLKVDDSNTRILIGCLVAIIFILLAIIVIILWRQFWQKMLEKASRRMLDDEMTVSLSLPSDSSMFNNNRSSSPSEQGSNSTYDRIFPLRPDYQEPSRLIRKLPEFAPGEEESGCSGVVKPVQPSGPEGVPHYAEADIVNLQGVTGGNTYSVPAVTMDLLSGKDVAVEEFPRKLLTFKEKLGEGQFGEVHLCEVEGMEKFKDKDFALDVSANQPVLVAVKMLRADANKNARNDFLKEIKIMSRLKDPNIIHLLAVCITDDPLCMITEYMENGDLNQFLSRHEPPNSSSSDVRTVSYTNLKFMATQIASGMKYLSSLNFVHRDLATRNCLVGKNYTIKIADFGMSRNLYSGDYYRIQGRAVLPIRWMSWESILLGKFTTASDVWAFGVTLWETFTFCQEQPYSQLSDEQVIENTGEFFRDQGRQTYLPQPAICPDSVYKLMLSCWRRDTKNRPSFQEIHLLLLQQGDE
The following applies: at 1 µM.

In test [8] the target is T2, Discoidin domain-containing receptor 2 (Homo sapiens). As to conditions: at 10 µM.
The target of test [9] is T3, Myotonin-protein kinase (Homo sapiens) (UniProt Q09013).
T3 sequence (whole entry): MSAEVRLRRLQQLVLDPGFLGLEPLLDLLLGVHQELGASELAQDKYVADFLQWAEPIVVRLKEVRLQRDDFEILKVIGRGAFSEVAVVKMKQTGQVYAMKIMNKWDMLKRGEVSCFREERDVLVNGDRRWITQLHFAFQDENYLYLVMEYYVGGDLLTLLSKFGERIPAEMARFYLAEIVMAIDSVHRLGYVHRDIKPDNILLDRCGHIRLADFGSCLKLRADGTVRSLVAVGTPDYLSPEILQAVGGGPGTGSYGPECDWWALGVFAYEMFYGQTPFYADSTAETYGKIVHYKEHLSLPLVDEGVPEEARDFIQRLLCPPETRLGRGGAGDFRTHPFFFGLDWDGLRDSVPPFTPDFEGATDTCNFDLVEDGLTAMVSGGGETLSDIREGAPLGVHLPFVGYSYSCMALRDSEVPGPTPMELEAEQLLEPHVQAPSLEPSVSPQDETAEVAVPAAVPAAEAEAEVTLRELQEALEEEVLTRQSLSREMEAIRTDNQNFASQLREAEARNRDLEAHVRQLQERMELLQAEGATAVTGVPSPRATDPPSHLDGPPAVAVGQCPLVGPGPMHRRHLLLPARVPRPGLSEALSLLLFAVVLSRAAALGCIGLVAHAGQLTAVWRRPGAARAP
As to conditions: at 1 µM.

Test [10] deals with T3, Myotonin-protein kinase (Homo sapiens). The following applies: at 10 µM.
Test [11] addresses T4, Serine/threonine-protein kinase 17A (Homo sapiens) (UniProt Q9UEE5).
T4 sequence (whole entry): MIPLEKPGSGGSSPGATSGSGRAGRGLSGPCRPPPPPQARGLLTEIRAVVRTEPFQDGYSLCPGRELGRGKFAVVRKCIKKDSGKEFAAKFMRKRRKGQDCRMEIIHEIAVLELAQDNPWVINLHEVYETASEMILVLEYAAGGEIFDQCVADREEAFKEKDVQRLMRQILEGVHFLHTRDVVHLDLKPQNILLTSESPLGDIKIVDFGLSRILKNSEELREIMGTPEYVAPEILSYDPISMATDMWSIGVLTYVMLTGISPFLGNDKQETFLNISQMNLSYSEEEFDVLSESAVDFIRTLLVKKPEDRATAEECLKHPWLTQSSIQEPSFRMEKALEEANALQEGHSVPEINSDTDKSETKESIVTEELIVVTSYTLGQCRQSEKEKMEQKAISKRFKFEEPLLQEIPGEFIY
The following applies: at 1 µM.

In test [12] the target is T4, Serine/threonine-protein kinase 17A (Homo sapiens). The following applies: at 10 µM.
The target in test [13] is T5, Dual specificity tyrosine-phosphorylation-regulated kinase 2 (Homo sapiens) (UniProt Q92630).
T5 sequence (whole entry): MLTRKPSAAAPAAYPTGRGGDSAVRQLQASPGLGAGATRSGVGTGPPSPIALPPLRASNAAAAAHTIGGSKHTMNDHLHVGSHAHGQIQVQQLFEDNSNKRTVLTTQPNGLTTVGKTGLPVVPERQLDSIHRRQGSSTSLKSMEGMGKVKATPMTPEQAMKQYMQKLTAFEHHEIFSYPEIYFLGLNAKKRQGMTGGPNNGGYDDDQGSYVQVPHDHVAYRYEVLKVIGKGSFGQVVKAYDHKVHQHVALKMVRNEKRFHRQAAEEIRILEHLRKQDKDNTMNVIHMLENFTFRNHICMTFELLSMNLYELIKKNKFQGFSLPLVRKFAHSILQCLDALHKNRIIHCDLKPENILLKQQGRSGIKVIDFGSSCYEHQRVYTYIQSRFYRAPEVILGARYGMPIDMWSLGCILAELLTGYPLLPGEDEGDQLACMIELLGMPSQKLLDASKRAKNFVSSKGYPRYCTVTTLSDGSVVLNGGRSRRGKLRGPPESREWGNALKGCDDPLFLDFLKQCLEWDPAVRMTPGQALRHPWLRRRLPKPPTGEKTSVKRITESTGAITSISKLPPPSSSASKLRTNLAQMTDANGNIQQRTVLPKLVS
As to conditions: at 1 µM.

In test [14] the target is T5, Dual specificity tyrosine-phosphorylation-regulated kinase 2 (Homo sapiens). The following applies: at 10 µM.
Test [15] has as its target T6, Ephrin type-A receptor 1 (Homo sapiens) (UniProt P21709).
T6 sequence (whole entry): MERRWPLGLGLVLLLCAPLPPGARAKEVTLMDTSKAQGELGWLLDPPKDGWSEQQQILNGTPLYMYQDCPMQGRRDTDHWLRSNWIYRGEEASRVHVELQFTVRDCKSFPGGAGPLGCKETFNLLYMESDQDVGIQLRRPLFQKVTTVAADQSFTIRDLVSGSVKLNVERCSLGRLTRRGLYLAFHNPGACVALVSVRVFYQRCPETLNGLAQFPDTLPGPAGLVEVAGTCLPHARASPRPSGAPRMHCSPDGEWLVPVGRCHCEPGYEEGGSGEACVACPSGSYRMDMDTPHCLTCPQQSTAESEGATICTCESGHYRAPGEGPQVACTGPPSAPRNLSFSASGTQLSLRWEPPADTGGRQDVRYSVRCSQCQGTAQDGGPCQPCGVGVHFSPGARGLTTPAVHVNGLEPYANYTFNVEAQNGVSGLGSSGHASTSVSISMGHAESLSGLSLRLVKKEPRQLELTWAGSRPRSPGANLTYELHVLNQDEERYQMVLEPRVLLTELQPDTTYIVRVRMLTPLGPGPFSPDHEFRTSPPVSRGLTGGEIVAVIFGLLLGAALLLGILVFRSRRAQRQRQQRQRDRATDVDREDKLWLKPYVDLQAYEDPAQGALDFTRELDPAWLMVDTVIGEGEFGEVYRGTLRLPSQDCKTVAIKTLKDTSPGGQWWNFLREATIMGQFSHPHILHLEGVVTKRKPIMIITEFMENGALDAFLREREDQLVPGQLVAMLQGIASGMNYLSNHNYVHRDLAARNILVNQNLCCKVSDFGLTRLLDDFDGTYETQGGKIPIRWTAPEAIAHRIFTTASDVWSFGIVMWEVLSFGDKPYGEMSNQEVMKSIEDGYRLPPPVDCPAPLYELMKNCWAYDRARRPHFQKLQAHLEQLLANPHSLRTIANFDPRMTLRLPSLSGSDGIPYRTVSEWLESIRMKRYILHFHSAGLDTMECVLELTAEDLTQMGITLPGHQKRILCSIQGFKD
As to conditions: at 1 µM.

The target in test [16] is T6, Ephrin type-A receptor 1 (Homo sapiens). As to conditions: at 10 µM.
Test [17] deals with Ephrin type-A receptor 2 (Homo sapiens) (UniProt P29317). The following applies: at 1 µM.
Sequence of Ephrin type-A receptor 2 (Homo sapiens) (P29317 whole entry): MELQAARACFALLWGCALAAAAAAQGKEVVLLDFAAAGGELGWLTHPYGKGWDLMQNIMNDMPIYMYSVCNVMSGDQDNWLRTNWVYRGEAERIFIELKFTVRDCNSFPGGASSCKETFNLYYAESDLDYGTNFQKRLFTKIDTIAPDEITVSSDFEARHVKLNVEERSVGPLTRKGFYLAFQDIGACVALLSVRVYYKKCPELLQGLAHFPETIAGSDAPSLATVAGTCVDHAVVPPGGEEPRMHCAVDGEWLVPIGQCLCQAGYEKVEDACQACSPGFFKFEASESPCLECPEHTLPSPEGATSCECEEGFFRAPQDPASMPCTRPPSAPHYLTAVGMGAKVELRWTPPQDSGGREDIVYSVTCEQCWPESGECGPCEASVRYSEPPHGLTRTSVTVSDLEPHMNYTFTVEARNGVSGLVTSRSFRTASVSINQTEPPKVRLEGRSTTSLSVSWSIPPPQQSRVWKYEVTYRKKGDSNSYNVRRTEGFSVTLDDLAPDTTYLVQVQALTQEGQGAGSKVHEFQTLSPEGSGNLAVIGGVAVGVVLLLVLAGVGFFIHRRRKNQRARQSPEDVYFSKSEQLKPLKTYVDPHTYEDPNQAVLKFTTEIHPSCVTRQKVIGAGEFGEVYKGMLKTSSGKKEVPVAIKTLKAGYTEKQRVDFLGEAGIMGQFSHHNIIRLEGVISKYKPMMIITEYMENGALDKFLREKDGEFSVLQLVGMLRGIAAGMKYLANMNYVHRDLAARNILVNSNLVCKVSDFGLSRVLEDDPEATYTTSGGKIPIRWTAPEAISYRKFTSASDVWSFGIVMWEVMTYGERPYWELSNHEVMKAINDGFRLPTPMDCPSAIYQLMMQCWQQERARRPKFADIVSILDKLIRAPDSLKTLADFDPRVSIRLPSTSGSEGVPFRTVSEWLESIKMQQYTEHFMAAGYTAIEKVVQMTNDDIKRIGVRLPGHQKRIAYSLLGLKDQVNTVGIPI
For test [18] the target is unchanged. The following applies: at 10 µM.
In test [19] the target is T7, Ephrin type-A receptor 3 (Homo sapiens) (UniProt P29320).
T7 sequence (whole entry): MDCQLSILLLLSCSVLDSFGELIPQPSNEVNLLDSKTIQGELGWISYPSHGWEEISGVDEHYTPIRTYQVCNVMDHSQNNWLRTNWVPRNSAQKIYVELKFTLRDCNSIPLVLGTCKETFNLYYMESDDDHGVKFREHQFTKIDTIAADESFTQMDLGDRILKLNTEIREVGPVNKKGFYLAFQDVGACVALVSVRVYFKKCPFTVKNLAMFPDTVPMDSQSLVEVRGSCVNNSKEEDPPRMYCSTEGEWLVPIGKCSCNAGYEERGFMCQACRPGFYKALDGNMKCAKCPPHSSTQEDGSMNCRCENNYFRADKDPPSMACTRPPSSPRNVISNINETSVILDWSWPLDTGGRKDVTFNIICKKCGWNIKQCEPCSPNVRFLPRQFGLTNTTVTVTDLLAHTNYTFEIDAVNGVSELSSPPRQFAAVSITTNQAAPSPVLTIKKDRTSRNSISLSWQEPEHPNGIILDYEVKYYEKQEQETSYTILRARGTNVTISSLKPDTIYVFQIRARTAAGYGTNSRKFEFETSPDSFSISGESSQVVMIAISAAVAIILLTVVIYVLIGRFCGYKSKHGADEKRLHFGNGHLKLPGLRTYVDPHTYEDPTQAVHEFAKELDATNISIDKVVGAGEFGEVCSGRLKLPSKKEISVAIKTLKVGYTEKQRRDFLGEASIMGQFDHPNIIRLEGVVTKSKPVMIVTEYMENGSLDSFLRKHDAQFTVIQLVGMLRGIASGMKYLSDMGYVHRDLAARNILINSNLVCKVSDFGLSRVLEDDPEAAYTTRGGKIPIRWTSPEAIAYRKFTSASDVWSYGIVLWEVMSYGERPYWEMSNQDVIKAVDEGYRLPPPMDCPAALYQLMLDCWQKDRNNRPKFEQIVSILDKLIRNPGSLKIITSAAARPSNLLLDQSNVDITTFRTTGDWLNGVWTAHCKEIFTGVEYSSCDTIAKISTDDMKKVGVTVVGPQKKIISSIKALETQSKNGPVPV
As to conditions: at 1 µM.

Sequence of Death-associated protein kinase 2 (Homo sapiens) (Q9UIK4 whole entry, looked up): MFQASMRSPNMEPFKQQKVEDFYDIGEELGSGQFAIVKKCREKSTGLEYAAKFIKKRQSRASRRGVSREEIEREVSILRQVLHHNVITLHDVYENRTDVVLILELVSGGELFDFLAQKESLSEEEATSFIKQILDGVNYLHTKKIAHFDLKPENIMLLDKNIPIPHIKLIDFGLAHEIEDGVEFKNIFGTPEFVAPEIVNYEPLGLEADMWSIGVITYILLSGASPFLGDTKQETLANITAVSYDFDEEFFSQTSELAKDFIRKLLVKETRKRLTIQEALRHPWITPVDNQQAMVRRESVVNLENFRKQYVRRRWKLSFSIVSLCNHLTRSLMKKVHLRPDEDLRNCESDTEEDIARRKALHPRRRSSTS
Sequence of Death-associated protein kinase 1 (Homo sapiens) (P53355 whole entry, looked up): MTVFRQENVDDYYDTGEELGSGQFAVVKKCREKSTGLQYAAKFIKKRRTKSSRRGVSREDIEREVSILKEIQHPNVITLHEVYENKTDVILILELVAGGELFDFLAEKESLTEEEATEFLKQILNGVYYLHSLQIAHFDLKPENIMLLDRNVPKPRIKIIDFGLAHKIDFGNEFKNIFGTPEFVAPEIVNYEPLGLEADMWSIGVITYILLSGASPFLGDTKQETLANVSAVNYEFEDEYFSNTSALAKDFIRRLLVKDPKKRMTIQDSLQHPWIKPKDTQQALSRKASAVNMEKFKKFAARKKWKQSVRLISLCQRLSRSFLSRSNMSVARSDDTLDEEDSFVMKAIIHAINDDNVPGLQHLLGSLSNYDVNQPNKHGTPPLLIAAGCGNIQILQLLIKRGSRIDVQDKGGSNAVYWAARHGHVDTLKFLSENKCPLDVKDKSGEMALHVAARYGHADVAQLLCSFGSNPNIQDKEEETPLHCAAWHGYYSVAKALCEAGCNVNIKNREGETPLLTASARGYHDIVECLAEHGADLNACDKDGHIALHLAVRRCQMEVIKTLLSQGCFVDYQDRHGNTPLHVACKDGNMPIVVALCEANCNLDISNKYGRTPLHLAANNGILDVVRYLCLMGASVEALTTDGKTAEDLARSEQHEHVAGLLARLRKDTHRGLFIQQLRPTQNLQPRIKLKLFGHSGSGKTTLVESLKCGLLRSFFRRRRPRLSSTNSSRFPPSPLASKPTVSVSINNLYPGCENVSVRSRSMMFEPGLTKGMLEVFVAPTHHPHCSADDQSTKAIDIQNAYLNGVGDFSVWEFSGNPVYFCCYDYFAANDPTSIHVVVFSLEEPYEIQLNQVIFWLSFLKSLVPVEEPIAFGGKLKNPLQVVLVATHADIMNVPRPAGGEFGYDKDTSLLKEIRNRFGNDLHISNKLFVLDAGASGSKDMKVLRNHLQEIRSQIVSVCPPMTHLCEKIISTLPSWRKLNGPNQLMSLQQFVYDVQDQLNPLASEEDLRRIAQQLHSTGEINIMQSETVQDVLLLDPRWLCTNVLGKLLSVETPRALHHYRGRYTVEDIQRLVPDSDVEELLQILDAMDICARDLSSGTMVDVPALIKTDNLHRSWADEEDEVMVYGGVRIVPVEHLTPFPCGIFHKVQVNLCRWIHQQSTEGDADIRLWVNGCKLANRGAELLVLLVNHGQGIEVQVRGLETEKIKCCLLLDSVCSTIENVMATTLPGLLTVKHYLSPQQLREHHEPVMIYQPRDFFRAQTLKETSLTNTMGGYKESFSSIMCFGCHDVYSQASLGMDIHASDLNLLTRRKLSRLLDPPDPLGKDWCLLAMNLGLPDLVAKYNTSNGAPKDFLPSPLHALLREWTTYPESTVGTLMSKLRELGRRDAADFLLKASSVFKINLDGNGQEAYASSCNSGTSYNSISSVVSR

Take `C[S+]([O-])c1ccc(-c2nc(-c3ccc(F)cc3)c(-c3ccncc3)[nH]2)cc1` (centres undefined): the residual activity was found to be 85% in [1]; 84% in test [2]; 90% in test [3]; 103% in [4]; 132% in test [5]; 111% in test [6]. Further, the residual activity in [7] was found to be 94%; in test [8], 46%; in [9] it was 122%; in test [10], 102%; in test [11], 123%; in test [12], 103%. The residual activity in test [13] came to 115%; in test [14], 98%; in test [15], 90%; in [16], 26%; in test [17], 95%; in test [18], 62%. Also, the residual activity in test [19] was determined as 105%.
